Most compounds without a hit are left out; they make up all but 0.3% or so of the library.
hcGAS inh = Primary biochemical luminescence assay for human cyclic GMP-AMP synthase inhibitors | AID 1259398, 2018 | 290,000 compounds, 0.081% hits | inhibition, % at 12.5 µM | recombinant h-cGAS, ATP depletion, Kinase-Glo luminescence;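 also: 0% = vehicle reaction and 100% = reaction without DNA for no activity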
Target sequence (Q8N884 whole entry, looked up): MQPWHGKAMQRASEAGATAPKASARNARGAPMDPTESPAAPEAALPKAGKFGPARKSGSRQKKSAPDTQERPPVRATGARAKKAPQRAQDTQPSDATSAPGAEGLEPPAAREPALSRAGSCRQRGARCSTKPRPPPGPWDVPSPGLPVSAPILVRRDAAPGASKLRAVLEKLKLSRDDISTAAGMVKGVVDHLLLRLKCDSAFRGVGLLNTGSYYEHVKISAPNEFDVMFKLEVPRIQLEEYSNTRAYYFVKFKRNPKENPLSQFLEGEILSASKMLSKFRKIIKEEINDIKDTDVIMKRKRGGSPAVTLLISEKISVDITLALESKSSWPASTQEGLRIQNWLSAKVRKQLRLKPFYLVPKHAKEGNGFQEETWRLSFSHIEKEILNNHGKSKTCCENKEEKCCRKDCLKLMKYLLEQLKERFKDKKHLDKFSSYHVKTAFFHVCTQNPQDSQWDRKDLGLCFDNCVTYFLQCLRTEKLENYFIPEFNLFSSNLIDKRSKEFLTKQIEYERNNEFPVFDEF
NPYLR7 agonist = agonists of mosquito NPYLR7 receptor, primary screen, cell-based, Aedes aegypti, calcium fluorescence, mosquito biting behavior | Aedes aegypti neuropeptide Y-like receptor 7 (NPYLR7) | HEK293T NPYLR7/Galpha15, GCaMP6s calcium fluorescence | activation, % at 10 µM | 270,000 compounds, 0.15% hits | AID 1259423, 2018; in the data active = activation above about 40%;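 also: 0% = vehicle and 100% = reference agonist at the receptor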
mcGAS inh = cyclic GMP-AMP synthase inhibitors, mouse, primary biochemical chemiluminescence. Q8C6L5. recombinant cGAS, Kinase-Glo ATP depletion luminescence. inhibition, % at 12.5 µM. 160,000 compounds, 0.15% hits. AID 1259399, 2018;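 also: 0% = negative control wells and 100% = reference inhibitor with no enzyme activity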
* = called active by the depositor; . = no result shown; + = active, no number; ! = not active in a repeat. Rule as the data show it, unless noted: active = inhibition above about 40%; inactive = the rest.

SMILES	hcGAS inh	NPYLR7 agonist	mcGAS inh
Cc1ccc(OCCNC(=O)N2CCN(S(=O)(=O)c3ccccc3Cl)CC2)c(C)c1	-11	46*	-8
COc1ccc(C(=O)N(Cc2ccccc2)C2CCC(NC(=O)C3CCN(C(=O)c4ccccc4Cl)CC3)CC2)cc1 (stereo unspecified)	-5	45*	-7
Cc1cc2c(C(C)C)c(O)c(O)c(C=O)c2c(O)c1-c1c(C)cc2c(C(C)C)c(O)c(O)c(C=O)c2c1O	-7	-3	48*!
CCOC(=O)C1CCN(c2cc(-c3ccc(OC)cc3)nc3ncnn23)CC1	-8	-4	-11
CCN(CCOc1ccccc1C)C(=O)c1cn(CC)nc1C	2	-4	-1
Cc1ccc(N2C(=O)NC(=O)/C(=C\c3cccs3)C2=O)cc1	-4	65*	-7
COc1ccc(N2C(=O)/C(=C\c3ccc[nH]3)N(C)C2=S)c([N+](=O)[O-])c1	-4	46*	-8
CC(C)Cn1c(N)c(C(=O)CSc2nccn2C)c(=O)n(C)c1=O	-4	-3	-6
O=C1CSC(=S)N1N=Cc1ccc([N+](=O)[O-])o1	4	3	59*
COc1cc(C(=O)C=Cc2cccc(O)c2)ccc1O	1	0	41*
FC(F)(F)c1nc2ccccc2[nH]1	-4	-1	-2
CC1C(=O)N(c2ccc(F)cc2F)CCN1C(=O)c1cccc(F)c1 (stereo unspecified)	-4	-1	72*
CN1CCN(N=CC2C(=O)Nc3ccccc32)CC1 (stereo unspecified)	4	-12	.
CCN1/C(=C/C2=CC(=O)CC(C)(C)C2)Sc2ccccc21	-5	60*	.
CC1CCC2(CC1)NC(=O)N(Nc1ncnc3sccc13)C2=O (stereo unspecified)	-4	.	.
C#CCN1C(=O)SC(=Cc2ccc(N3CCCCC3)o2)C1=O	-7	122*	-3
O=c1oc2c(Br)c(O)c(Br)cc2s1	41*	-3	76*
Cc1ccc(CSc2nccn(-c3ccc(C)cc3)c2=O)cc1	-6	5	-8
CC(C)C(=O)Nc1sc2c(c1-c1nc3ccccc3s1)CCN(C(C)C)C2	78*	66*	90*
Cc1cccc(OCc2nc(CN(CCN(C)C)C(=O)c3ccccc3F)cs2)c1C	-5	11	-3
O=C1/C(=C/c2cccc(Br)c2)Oc2c1ccc(O)c2CN1CCN(CCO)CC1	6	52*	10
O=C(NC1CCCC1)C(O)(c1ccccc1)c1ccccc1	-8	.	.
CCN(CC)c1ccc2cc(C(N)=O)/c(=N\NC(N)=S)oc2c1	-7	130*	3
Cc1cc(C)nc(SCc2cc(=O)c(OC(=O)Cc3ccc(F)cc3)co2)n1	5	-16	82*
O=C(CCl)N1CCN(c2cccc(Cl)c2)CC1	-10	0	70*
SMILES	hcGAS inh	NPYLR7 agonist	mcGAS inh
CCN(CC)c1ccc(CN(Cc2ccc(F)cc2)C(=O)NC(C)C)c(OS(C)(=O)=O)c1	-6	5	-4
O=C(NN1C(=O)C2C3C=CC(C4CC34)C2C1=O)c1cccc(Cl)c1 (stereo unspecified)	-4	6	85*
O=C1c2ccccc2C(=O)c2c(O)c(O)cc(O)c21	-24	-2	6
Cc1nnc(C(C)N2CCCC2c2cccc(N(C)C)c2)o1 (stereo unspecified)	2	-5	.
Nc1cc(-c2cccc(Cl)c2)nn1-c1ccc(C(=O)N2CCCCC2)cc1	-3	-6	-4
CNC(=O)C(C1CCCC1)N1CCN(C(=O)Nc2ccc(F)cc2)CC1 (stereo unspecified)	3	-18	1
CC(c1ccccc1)N(C)C(=O)CN1CC(C(N)=O)Cc2ccccc21 (stereo unspecified)	-3	-11	.
Cc1ccc(/C=C2\SC(=S)N(C(C(=O)O)C(C)C)C2=O)cc1 (stereo unspecified)	-1	-6	7
CCOC(=O)c1sc(NC(=O)CSc2nnc3ccccn23)c(C(=O)OCC)c1C	-6	-2	-3
CCCN(Cc1cc(C)ccc1C)CC(O)Cc1ccccc1 (stereo unspecified)	-5	3	62*
COC(=O)Nc1ccccc1OCc1nccn1CC(F)(F)F	-6	4	.
O=C(COC(=O)C=Cc1ccco1)COC(=O)C=Cc1ccco1	16	-15	.
O=C(NCC(c1ccccc1)N1CCCCCC1)c1cn(Cc2c(F)cccc2F)nn1 (stereo unspecified)	2	-2	.
CC[n+]1c(-c2ccccc2)c2cc(N)ccc2c2ccc(N)cc21	56*!	-5	.
O=C(O)c1ccccc1OP(=O)(O)O	5	-10	61*
OC[C@H]1O[C@@H](n2cnc3c(NCc4ccco4)ncnc32)[C@H](O)[C@@H]1O	-2	7	-4
Brc1cc2c(cc1CSc1nnnn1C1CC1)OCCO2	-3	7	.
CC(=O)N(C)Cc1cccc(Nc2cc(C)nc(-c3ccccn3)n2)c1	28	3	.
CN1CCN(Cc2c(O)ccc3c2O/C(=C\c2cc4cc(Br)ccc4o2)C3=O)CC1	-3	62*	-5
N#Cc1cccc(C(=O)N2CCN(C(c3ccccc3)c3ccccc3)CC2)c1	-10	18	-6
O=C(NCCNc1nc(-c2ccco2)nc2ccccc12)c1cccc([N+](=O)[O-])c1	-5	-5	-5
Cc1cc(C)nc(SCc2cc(=O)c(OC(=O)Cc3ccc([N+](=O)[O-])cc3)co2)n1	-6	-11	9
CCC(CC)C(=O)Nc1c(C)n(C)n(-c2ccccc2)c1=O	-5	-1	-5
COCCCNCc1nc2sc3c(c2c(=O)[nH]1)CCN(Cc1ccccc1)C3	4	-4	3
Clc1ccc2c(c1)C(Nc1ccc3nnnn3n1)CCS2 (stereo unspecified)	-4	6	.
SMILES	hcGAS inh	NPYLR7 agonist	mcGAS inh
COC(=O)Cc1ccc(C(=O)CCl)s1	-4	13	56*
CC1=C(C(=O)OCC(C)C)C(c2ccccc2[N+](=O)[O-])NC(=O)N1C (stereo unspecified)	-7	-1	-5
O=C1NC(=S)S/C1=C/C=C/c1ccccc1	-5	-6	4
Cc1ccccc1C1CCCN1C(=O)C(C)(C)NC(=O)c1cccs1 (stereo unspecified)	50*	-3	.
COc1ccc(CCN2COc3ccc4c(c3C2)O/C(=C\c2ccncc2)C4=O)cc1	0	39	12
CCCCCn1c(=O)c2c(nc3n2CCN3c2ccccc2)n(C)c1=O	-5	4	.
CC(=O)c1c(C)[nH]c(C(=O)Nc2nc(C)cs2)c1C	-5	6	.
COc1ccc(C=CC(=O)c2ccc(I)cc2)cc1O	-11	1	25
C=CCCC(O)CNc1ccc(-n2nc(OCCOCC)nc2-c2ccccc2C)cc1 (stereo unspecified)	52*	-1	0
O=C(c1cccc(OC(F)F)c1)N1CCOC(COc2ccc(F)cc2)C1 (stereo unspecified)	-2	25	.
CCCCCCCCCCCCOS(=O)(=O)O	-3	-21	.
COC(=O)c1cc(N)c(/C=C/c2cccs2)s1	-7	184*	.
CS(=O)(=O)N=C1C=C(S(=O)(=O)c2ccccc2)C(=O)c2ccccc21	55*	2	.

Screening results as filed in PubChem BioAssay.
